# Rows were chosen to be rich in hits. Some 11% of all compounds tested hit in one or more screens of this group.
# RORgamma inh: ROR gamma (mouse) transcription inhibition; P51450; Drosophila S2 Gal4-RORgamma UAS-luciferase reporter, 20 h; Potency, µM (highest dose often 53.6 µM), usual class: inhibitors; hit rate 5.4% among 310,000; AID 2551; further: nearly all actives have a fitted effect of over 60% in size
# Target sequence (P51450 whole entry, looked up, the tested form may be a part): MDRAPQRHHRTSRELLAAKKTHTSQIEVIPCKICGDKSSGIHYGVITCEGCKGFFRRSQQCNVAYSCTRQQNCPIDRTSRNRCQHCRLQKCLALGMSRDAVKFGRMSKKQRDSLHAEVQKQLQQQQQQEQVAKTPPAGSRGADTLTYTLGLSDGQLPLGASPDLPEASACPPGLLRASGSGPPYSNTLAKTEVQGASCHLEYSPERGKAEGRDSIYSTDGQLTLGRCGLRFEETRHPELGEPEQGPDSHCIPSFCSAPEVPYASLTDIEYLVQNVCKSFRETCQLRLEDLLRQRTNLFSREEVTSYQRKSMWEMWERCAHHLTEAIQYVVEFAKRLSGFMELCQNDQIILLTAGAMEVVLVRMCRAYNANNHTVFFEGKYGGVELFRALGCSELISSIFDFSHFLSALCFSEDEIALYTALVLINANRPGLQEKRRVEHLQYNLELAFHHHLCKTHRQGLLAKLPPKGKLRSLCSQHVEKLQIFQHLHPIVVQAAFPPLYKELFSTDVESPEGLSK
#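 Drosophila Schneider cells stably carrying a metallothionein-driven Gal4 DBD–ROR gamma fusion and a UAS-Photinus luciferase reporter were exposed to compound for 1 hr, then induced with copper sulfate (700 uM final) for 20 hr at ambient temperature before luminescence reading.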
# MCF10A rereplic: inducers of DNA re-replication in MCF 10A breast cells | Potency, µM (titrated, usually from 46.1 µM), hits mostly activators | MCF 10A DNA re-replication, Hoechst nuclear intensity, 48 h | hit rate 2.9% among 350,000 | AID 624296; further: nearly all actives have a fitted effect of over 50% in size
# IL1B secr inh: blocks inflammasome-driven IL-1 beta release; THP-1 LPS/ATP IL-1B secretion, AlphaLISA, 16 h; active compounds read low; activity change, % at 57.5 µM; hit rate 4.7% among 360,000; AID 743279; in the data active means activity change below about -50%; inconclusive means mostly about -30% to -49%
#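 Secreted IL-1B measured by AlphaLISA bead assay after 16 h compound exposure of THP-1 cells; compounds (final up to 57.5 uM) added 1 h before LPS (250 ng/mL) and ATP (1.25 mM) stimulation; lower signal means less secretion.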
# SW480 rerep: induces DNA re-replication in SW480 colon adenocarcinoma cells. SW480 DNA re-replication, Hoechst DNA content imaging, 48 h. Potency, µM (highest dose often 46.1 µM), usual class: activators. hit rate 1.8% among 340,000. AID 624297; further: nearly all actives have a fitted effect of over 55% in size
#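 Image-based DNA-content assay: after two days of treatment, nuclei were labelled with the DNA dye Hoechst and imaged, and hits were compounds raising the count of nuclei showing high fluorescence intensity.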
# Gal4-VP16 FLuc: inhibits Gal4-VP16 luciferase reporter, ROR gamma counter-screen. Drosophila S2 Gal4-VP16 UAS-luciferase, luminescence, 20 h. Potency, µM (doses to about 53.6 µM), actives largely listed as inhibitors. AID 2546. hit rate 3.5% among 310,000;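 further: Gal4-VP16 expression switched on by copper sulfate through the metallothionein promoter; nearly all actives have a fitted effect of over 50% in size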
# A number is an active result; – = inactive; ? = inconclusive; · = no result shown; [ ] = dose if it differs, or a comment. Unless noted, the call rests on the fitted dose curve; in most records, active means well fitted curve in the direction sought with a large enough effect; inconclusive means small, poorly fitted or top-dose-only effect, or another doubt; inactive means no such curve, though single readings can be large; an effect the other way counts as inactive or inconclusive.
SMILES,RORgamma inh,MCF10A rereplic,IL1B secr inh,SW480 rerep,Gal4-VP16 FLuc
C[C@@H]1CN([C@@H](C)CO)S(=O)(=O)c2ccc(Br)cc2O[C@H]1CN(C)C(=O)Cc1cccnc1,·,·,–,·,·
Fc1ccc(/C=N/N2CCN(Cc3ccccc3)CC2)cc1,–,?,?,–,–
Cc1cccc2cc(CN(Cc3cccnc3)C(=S)NCCCN(C)C)c(=O)[nH]c12,–,–,–,–,–
CCS(=O)c1ccccc1C(=O)OCC(=O)Nc1cccc(S(=O)(=O)N2CCCCC2)c1 (configuration not stated),·,–,–,–,·
CCCN1CNC(=S)N(c2ccc(C)cc2C)C1,4µM,–,·,–,?
CCN(CC)CCn1c(NC(=O)c2ccccc2O)nc2ccccc21,2.5µM,–,–,–,5µM
O=[N+]([O-])c1ccc(/C=N/NC(=S)Nc2ccccc2)o1,?,–,–,?,?
COc1cc2c(cc1OC)C(COc1cccc(C(F)(F)F)c1)NCC2 (configuration not stated),–,?,–,–,–
CSc1ncc(Cl)c(C(=O)Nc2nnc(SC)s2)n1,–,–,–,–,–
CCc1ccc(-n2cc(-c3ccc(F)cc3)[n+]3c2SCCC3)cc1,–,–,-91,–,?
O=C(c1nn2c(C(F)(F)F)cc(-c3ccco3)nc2c1Br)N1CCCc2ccccc21,–,9.2µM,–,?,–
COCCNC(=S)NN(c1ccccc1)c1ccccc1,7.9µM,?,–,?,?
COc1ccc(-c2cc(C(=O)N3CCN(c4ccccn4)CC3)c3ccccc3n2)cc1,–,?,–,21µM,–
CS(=O)(=O)c1nc(-c2ccc(F)cc2)cc(C(F)(F)F)n1,2.51µM,3.66µM,-103.0,?,4.47µM
CC(C)Cn1c(CCNC(=O)c2ccco2)nc2ccccc21,–,–,–,–,–
Nc1ncnc2c1ncn2[C@@H]1O[C@H](CNC(=O)[C@H]2CCC(=O)N2)[C@@H](O)[C@H]1O,·,–,–,–,·
Cc1cc(C)c(S(=O)(=O)c2cccc(Br)c2C)c(=O)[nH]1,–,–,–,–,–
COc1ccc(/C=C/C(=O)c2ccc(NC3=NCCCS3)cc2)cc1OC,?,?,-108.8,?,–
COCC(C)NC(=O)CSc1nc2ccccc2c(=O)n1CCc1ccc(S(N)(=O)=O)cc1 (configuration not stated),–,–,–,–,–
CNCc1ccccc1Sc1ccc(O)c(O)c1,8.9µM,?,-125,?,7.1µM
O=C(/C=C/c1ccco1)NCC1COc2ccccc2O1 (configuration not stated),–,–,–,–,11µM
O=C(NCc1ccccc1Cl)C1CCCN1S(=O)(=O)c1ccccc1F (configuration not stated),–,–,–,–,–
COc1ccc(CN2C(=O)C(CC(=O)NCc3cccc4ccccc34)CC(C(=O)N(C(C)C)C(C)C)=C2C)cc1 (configuration not stated),·,·,-70,·,·
CCCCn1c(NC(=O)c2ccco2)c(S(=O)(=O)c2ccc(C)cc2)c2nc3ccccc3nc21,?,8.2µM,–,?,–
Cc1ccc(NC(=O)COC(=O)CCc2c(C)nc3ncnn3c2C)cc1,·,–,–,–,·
SMILES,RORgamma inh,MCF10A rereplic,IL1B secr inh,SW480 rerep,Gal4-VP16 FLuc
CC1=[N+](C)c2ccc3ccccc3c2C1(C)C,?,?,–,?,2.5µM
OC(COc1cccc2ccccc12)CN1CCN(c2ccccc2Cl)CC1 (configuration not stated),–,18.4µM,–,?,–
COc1ccc(S(=O)(=O)Nc2ccc(O)c(Sc3ncn[nH]3)c2)cc1,–,–,–,?,–
Cc1nc2scc(C)n2c(=O)c1S(=O)(=O)N1CCN(c2ccc([N+](=O)[O-])cc2)CC1,–,–,–,–,–
Cc1cnc(CNc2cc(-c3ccccc3C)ncn2)cn1,–,·,·,·,–
CC(CC(=O)Nc1nc2ccccc2[nH]1)c1ccccc1 (configuration not stated),?,–,–,–,4.47µM
N[C@@H](CCCCNC(=O)CCCC[C@@H]1SC[C@H]2NC(=O)N[C@H]12)C(=O)O,–,·,·,·,–
O=[N+]([O-])c1cc(C(F)(F)F)ccc1NCCc1c[nH]c2ccccc12,–,?,-96.3,–,?
N#CC1=C(N)Oc2cc(N)ccc2C1C1CCCCC1 (configuration not stated),–,8.2µM,?,18µM,–
O=C(NNC1=Nc2ccccc2SC1)c1cccc([N+](=O)[O-])c1,?,?,–,–,–
C[C@H](NC(=O)N1CCn2c1nc1ccccc12)C(=O)NCc1ccc2c(c1)OCO2,–,–,?,–,–
CCOC(=O)c1c(N2C(=O)C=CC2=O)sc(C)c1C,4.47µM,2.91µM,-95.8,9.2µM,–[0.365 µM]
COc1ccc(C2NC(=O)NC3=C2CCc2ccccc23)cc1 (configuration not stated),–,?,–,?,–
CCOc1ccc(OCCC(=O)N(CC)CC(=O)Nc2c(F)cccc2F)cc1,·,–,–,–,·
CCOC(=O)c1c(C)oc2ccc(O)c(CN3CCCCC3)c12,–,–,-69.4,–,–
CCOc1cc(CNCCSc2nnnn2C)cc(Br)c1OCc1ccccc1,–,15µM,-56,?,–
O=C(Nc1ccncc1)C1CCN(S(=O)(=O)c2ccc(Cl)c(C(F)(F)F)c2)CC1,·,?,?,–,·
Cc1ccccc1NS(=O)(=O)c1ccc(NS(=O)(=O)c2cccs2)cc1,?,–,–,–,–
Cc1ccccc1SCC(=O)NNC(=O)c1ccncc1,·,–,–,–,·
COc1cc(OC)cc(-c2nnc(SCc3cccc(C(=O)O)c3)o2)c1,?,–,–,–,7.1µM
O=C(Nc1c(Cl)ccc2nsnc12)c1ccc([N+](=O)[O-])o1,–,?,-97.9,?,?
CCc1nnc(NC(=O)c2cccc(C(=O)Nc3nnc(CC)s3)n2)s1,0.018µM,?,–,?,0.18µM
O=C(CSc1nc(C2CC2)nc2ccccc12)N1CCc2ccccc2C1,–,·,·,·,–
C=CCC[C@H](Cc1ccc(F)cc1)C(=O)OC[C@@H](Cc1c[nH]c2ccccc12)NC(=O)[C@H](CC=C)CC(=O)NCCO,·,–,–,–[9.22 µM],·
Cc1cccc(C)c1OCC(O)Cn1c2ccccc2c2ccccc21 (configuration not stated),?,21µM,–,?,–
Cc1cccc(-n2cc(CNCCN3CCOC3=O)c(-c3cccc(F)c3)n2)c1,–,–,-57,?,–
COc1ccc(/C=C(\C#N)C(=O)NCc2ccccc2)cc1,?,–,–,?,–
O=C(C1CCCCCC1)N1CC[C@@H](N2CCC(O)CC2)[C@H](O)C1,–,–,–,–,–

# Bioassay records deposited in PubChem BioAssay by National Center for Advancing Translational Sciences (NCATS).
